Compound activity: PubChem BioAssay, several laboratories
CFTR F508del cor = F508del CFTR correction, initial screen, CFBE line, single point | CFBE cells, YFP halide quenching; stimulated with forskolin plus potentiator P3; % fluorescence drop versus neutral controls | activity (quench increase), % at 7.58 µM | actives 0.36% (n = 350,000) | AID 720511, 2013;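 active = mean added fluorescence quench of at least 8% versus neutral control, with both replicates also reaching 8%; inconclusive = only one of the mean or replicate conditions met; inactive = mean below 8% and not both replicates reaching 8%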;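 also: cells transiently co-express mutant CFTR-F508del with the halide-sensitive YFP; corrector assay measuring rescue of mutant channel to the surface after 24 h compound exposure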
SKN-1 block = suppressors of acrylamide-induced Pgst-4::GFP reporter in worms, primary screen, SKN-1 inhibitor project, whole organism, uHTS, GFP/RFP fluorescence ratio, strain VP596 | C. elegans VP596 Pgst-4::GFP/RFP ratio, 24 h | inhibition, % at 21.8 µM | actives 0.49% (n = 360,000);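 active = interference check ratio from 0.5 to 1.5 plus GFP to RFP signal ratio inhibition reaching or exceeding a fixed threshold, cut at about 30% in these data, passing the limit was not always enough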
MPTP block = mitochondrial permeability transition pore inhibitors, primary screen, biochemical, isolated mouse mitochondria, absorbance. Ca2+ swelling absorbance, 30 min. inhibition, % at 10 µM. actives 1.4% (n = 360,000);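 active = inhibition of 50% or more, scaled per plate between neutral and stimulator controls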;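 also: 0% = DMSO wells given calcium and 100% = 1 mM EGTA wells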
ATG4B inh = ATG4B protease inhibitors, primary screen, biochemical, fluorescence, uHTS | Cysteine protease ATG4B (Homo sapiens), Q9Y4P1 | ATG4B cleavage of LC3-PLA2, NBD-HPC fluorescence, 1 h | inhibition, % at 8.33 µM | actives 0.51% (n = 340,000) | AID 504462, 2011; in the data active = inhibition above about 40%
Target sequence (Q9Y4P1 whole entry, looked up): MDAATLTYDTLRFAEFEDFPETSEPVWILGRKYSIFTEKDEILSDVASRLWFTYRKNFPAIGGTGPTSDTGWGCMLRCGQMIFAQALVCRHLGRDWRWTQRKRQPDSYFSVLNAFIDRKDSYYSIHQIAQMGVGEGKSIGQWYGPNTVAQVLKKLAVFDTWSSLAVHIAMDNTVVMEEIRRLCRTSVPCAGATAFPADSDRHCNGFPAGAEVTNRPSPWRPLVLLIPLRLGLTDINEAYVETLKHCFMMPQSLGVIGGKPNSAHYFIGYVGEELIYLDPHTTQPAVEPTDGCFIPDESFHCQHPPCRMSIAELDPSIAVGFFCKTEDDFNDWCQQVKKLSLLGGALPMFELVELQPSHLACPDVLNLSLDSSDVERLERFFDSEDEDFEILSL
NRP1-CendR mod = modulators of CendR peptide binding to NRP-1, primary screen, biochemical, fluorescence polarization, uHTS | FAM-RPARPAR peptide binding to NRP-1 | inhibition, % at 25 µM | actives 0.85% (n = 360,000);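 active = inhibition or corrected inhibition above about 18%, plus a signal ratio from 0.5 to 1.5, limit read from the data, passing the limit was not always enough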
MPTP counter = fluorescence retest of MPTP screen hits in isolated mitochondria, single concentration; shares compounds with MPTP block; membrane potential, Rhodamine 123 fluorescence; inhibition, % at 10 µM; actives 78% (n = 5,000); AID 624504, 2012; in the data active = inhibition above about 22%;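 also: 0% = DMSO vehicle and 100% = positive control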
MPTP abs DR = mitochondrial permeability transition pore inhibitors, dose response, biochemical, absorbance, uHTS hits. shares compounds with MPTP block. isolated mitochondria swelling. IC50, µM. actives 58% (n = 780). AID 651561, 2012; in the data active = IC50 below about 20 µM
MPTP cs DR = fluorescent counter-screen in isolated mitochondria, dose response, counter-screen for MPTP inhibitor project, biochemical, fluorescence, uHTS hits; shares compounds with MPTP block; isolated mitochondria counterscreen, fluorescence read-out; IC50, µM; actives 49% (n = 780); AID 651564, 2012; in the data active = IC50 below about 80 µM
The depositor's hits bear a star. Hits are enriched below; roughly 2.7% of the tested compounds scored in any of these assays.

What do the screens show for `COc1ccc(NC(=O)N2C[C@@H](O)COC[C@@H]3O[C@H](CC(=O)N4CCOCC4)CC[C@H]32)cc1`?
CFTR F508del cor: 1

How did C=CCC(C(=O)Oc1c(C(C)(C)C)cc(C)cc1C(C)(C)C)c1ccccc1 (stereo not given) do in these assays?
CFTR F508del cor: 1; SKN-1 block: -5; MPTP block: 55*; ATG4B inh: -3; NRP1-CendR mod: 9; MPTP counter: -9; MPTP abs DR: 6.9*; MPTP cs DR: >80

How did C/C(N=Nc1nc2ccccc2s1)=N\Nc1ccccc1O do in these assays?
CFTR F508del cor: -2; SKN-1 block: 6; MPTP block: 91*; ATG4B inh: 2; NRP1-CendR mod: -2; MPTP counter: 54*

What do the screens show for `O=C(O)c1cccc2c1C(=O)c1ccccc1-2`?
SKN-1 block: 1; MPTP block: 2; ATG4B inh: -7; NRP1-CendR mod: -4

What do the screens show for `N/C(=N\OC(=O)Nc1cccc(C(F)(F)F)c1)c1ccno1`?
CFTR F508del cor: 0; SKN-1 block: 1; MPTP block: 72*; ATG4B inh: 8; NRP1-CendR mod: -6; MPTP counter: 94*

How did CC(=O)N/N=C/c1cc(C)n(-c2ccc(Br)cc2)c1C do in these assays?
CFTR F508del cor: -2; SKN-1 block: 27; MPTP block: 0; ATG4B inh: 6; NRP1-CendR mod: 2

What do the screens show for `COc1ccc(CN(C)C[C@H]2Oc3c(NS(=O)(=O)c4ccc(OC)cc4)cccc3C(=O)N([C@@H](C)CO)C[C@@H]2C)cc1`?
CFTR F508del cor: -2

How did CN(C)S(=O)(=O)c1cc(NC(=O)CSc2nn(-c3ccc(Cl)cc3)c(=S)s2)ccc1Cl do in these assays?
SKN-1 block: 7; MPTP block: 70*; ATG4B inh: -12; NRP1-CendR mod: -4; MPTP counter: 81*

What do the screens show for `C[C@H]1CN([C@@H](C)CO)C(=O)Cc2cc(NC(=O)CCCCCC(=O)Nc3ccccc3N)ccc2O[C@H]1CN(C)CC1CC1`?
CFTR F508del cor: 1

How did O=C(NC(NNc1ccc([N+](=O)[O-])cc1)(C(F)(F)F)C(F)(F)F)c1ccccc1Cl do in these assays?
SKN-1 block: 12; MPTP block: 90*; ATG4B inh: -6; NRP1-CendR mod: -14; MPTP counter: 84*

How did O=C(C[C@@H]1C=C[C@@H](NS(=O)(=O)c2ccccc2F)[C@H](CO)O1)NCCCN1CCOCC1 do in these assays?
CFTR F508del cor: -1

Results for C[C@@H]1CN([C@H](C)CO)C(=O)Cc2cc(NC(=O)C3CC3)ccc2O[C@H]1CN(C)Cc1ccc(C(=O)O)cc1 ?
CFTR F508del cor: 2

What do the screens show for `Clc1cccc2c1Sc1ccccc1CC2N1CCNCC1` (stereo not given)?
SKN-1 block: 9; MPTP block: 93*; ATG4B inh: 19; NRP1-CendR mod: 2; MPTP counter: -11

Results for Cc1ccc(-c2csc(N3CCC(NS(=O)(=O)c4ccc5c(c4)OCCO5)CC3)n2)cc1 ?
SKN-1 block: 13; MPTP block: 95*; ATG4B inh: -14; NRP1-CendR mod: -6; MPTP counter: 95*

How did CCOc1ccc(CSCCNC(=S)Nc2ccccc2)cc1 do in these assays?
SKN-1 block: 8; MPTP block: 46; ATG4B inh: 8; NRP1-CendR mod: -1

How did COc1cccc(-c2csc(N3CCN(C(=O)Nc4ccc(Cl)cc4)CC3)n2)c1 do in these assays?
CFTR F508del cor: 1; SKN-1 block: 8; MPTP block: 88*; ATG4B inh: -6; NRP1-CendR mod: -9; MPTP counter: 89*

Results for O=C(CSc1ccc2ccccc2c1)Nc1ccncc1 ?
CFTR F508del cor: 1; SKN-1 block: 6; MPTP block: 84*; ATG4B inh: -12; NRP1-CendR mod: -6; MPTP counter: 86*

How did Cc1noc(C)c1NC(=O)N(C)C[C@H]1OCCCC[C@H](C)Oc2ccc(N(C)C)cc2C(=O)N([C@H](C)CO)C[C@H]1C do in these assays?
CFTR F508del cor: 2

Results for CCOC(=S)SCC(=O)Nc1nc(-c2ccc(Br)cc2)cs1 ?
CFTR F508del cor: 1; SKN-1 block: 3; MPTP block: 80*; ATG4B inh: 5; NRP1-CendR mod: -6; MPTP counter: 75*

How did Cc1nc(Nc2ccc(Cl)cc2)c2nnn(Cc3ccccc3)c2n1 do in these assays?
CFTR F508del cor: 0; SKN-1 block: 0; MPTP block: -2; ATG4B inh: -10; NRP1-CendR mod: -7

Results for COc1ccc(Cl)cc1N(C(=O)Nc1cccc(Cl)c1)C1=NCC(C)S1 (stereo not given) ?
SKN-1 block: 17; MPTP block: 92*; ATG4B inh: -2; NRP1-CendR mod: 14; MPTP counter: 89*

What do the screens show for `CSc1ccccc1CNc1nc(NCC2CC2)nc2ccsc12`?
CFTR F508del cor: -12; SKN-1 block: 16; MPTP block: 91*; NRP1-CendR mod: 12; MPTP counter: 102*

Results for C[C@H]1CCCCO[C@H](CN(C)S(=O)(=O)c2ccc(Cl)cc2)[C@@H](C)CN([C@@H](C)CO)C(=O)c2cc(NC(=O)Nc3ccc(F)cc3)ccc2O1 ?
CFTR F508del cor: -2

How did CCC(=O)N(C)C[C@H]1Oc2cc(-c3cccc(OC)c3)ccc2S(=O)(=O)N([C@H](C)CO)C[C@@H]1C do in these assays?
CFTR F508del cor: -1

How did O=C(CCc1ccccc1)N/N=C/c1cc(Br)ccc1O do in these assays?
CFTR F508del cor: 7; SKN-1 block: -6; MPTP block: 91*; ATG4B inh: -12; NRP1-CendR mod: 12; MPTP counter: 80*

What do the screens show for `Cc1ccc(NS(=O)(=O)c2ccc(C(=O)NC3CCN(Cc4ccccc4)CC3)cc2)cc1`?
CFTR F508del cor: 2; SKN-1 block: 0; MPTP block: 60*; ATG4B inh: -8; NRP1-CendR mod: 12; MPTP counter: 22*

What do the screens show for `COc1ccc(NC(=S)Nc2ccc3nccnc3c2)cc1`?
SKN-1 block: -15; MPTP block: 0; ATG4B inh: -1; NRP1-CendR mod: -2

What do the screens show for `Oc1ccccc1C1CC(c2cccs2)=NC(c2cccc(Br)c2)N1` (stereo not given)?
CFTR F508del cor: 1; SKN-1 block: 10; MPTP block: 84*; ATG4B inh: -1; NRP1-CendR mod: -12; MPTP counter: 97*
